Molecules are shown by their SMILES. Among all 340,000 compounds or so, about 1,700 (0.5%) were called active. Many of the other results were omitted from the sample, so actives are more common in it than they were. Unmarked numbers belong to inactive results.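 How the source made its calls: active means compounds whose inhibition of the agonist-driven luminescence signal at 20 µM reaches about 50% (limit read from the data); inactive means the rest.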

We go through 61 molecules from PubChem BioAssay AID493098 (Sanford-Burnham Center for Chemical Genomics, 2011).

In this assay the target is C-C chemokine receptor type 6 (Homo sapiens) (UniProt P51684). The assay is described as follows: CCR6 receptor antagonists, primary screen, cell-based, CHO-K1, luminescence, beta-arrestin, uHTS (AID 493098).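 Further: cells stimulated with CCL20 at 14 nM final; plate controls were DMSO with CCL20 for no effect and DMSO without agonist for full effect.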 As to conditions: CHO-K1 CCR6 PathHunter beta-arrestin, CCL20-stimulated, at 20 µM, active compounds read high.
Sequence of C-C chemokine receptor type 6 (Homo sapiens) (P51684 whole entry, looked up): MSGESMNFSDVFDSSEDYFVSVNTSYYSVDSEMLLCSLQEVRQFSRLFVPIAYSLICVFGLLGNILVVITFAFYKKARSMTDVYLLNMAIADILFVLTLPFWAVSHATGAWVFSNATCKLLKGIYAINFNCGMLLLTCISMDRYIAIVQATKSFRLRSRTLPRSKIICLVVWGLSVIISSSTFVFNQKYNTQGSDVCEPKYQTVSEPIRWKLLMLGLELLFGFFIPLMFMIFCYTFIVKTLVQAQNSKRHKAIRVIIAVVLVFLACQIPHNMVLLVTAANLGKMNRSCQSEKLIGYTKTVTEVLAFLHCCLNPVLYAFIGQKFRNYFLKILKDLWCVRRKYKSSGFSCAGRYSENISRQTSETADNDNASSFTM
With `Cc1ccc(C)c(OCCC(=O)OCC(=O)N2CCN(c3ccccc3)CC2)c1`, the inhibition was 20.8%.
On to `Cn1ncc(N2CCN(S(=O)(=O)c3ccc(Br)cc3)CC2)c(Cl)c1=O`, for which the inhibition is 6.7%.
For `NC(=O)NC(CC(=O)NNC(=O)c1ccccn1)c1ccc(Cl)cc1` (stereo unspecified), the inhibition was -16.2%.
Then `CCOc1ccc(C(=O)NC(=S)Nc2ccc(NC(=O)C(C)C)cc2)cc1[N+](=O)[O-]`, with 28.1%; and `Cc1cccc(CSc2ccc(-c3cccs3)nn2)c1`, with 7.33%.
Then `CN(CC(=O)Nc1ccc(OC(F)F)cc1)S(=O)(=O)/C=C/c1ccccc1`, with 59.9% (active).
Then `CC1CCCC(NC(=O)CSc2nccn2C)C1C` (stereo unspecified), with 7.72%; and `COc1ccc2sc(-c3ccc(N(C)C)cc3)c(C#CCO)c2c1`, with -34.2%.
As to `CN(O)C(=S)c1ccccc1`, the inhibition is 95.7% (active).
Then `COc1ccc(F)cc1C(=O)COC(=O)c1n[nH]c(=O)c2ccccc12`, with 24.8%; and `CN(C)/C=C(/C(=O)c1ccc(Cl)c(Cl)c1)c1nnnn1-c1ccccc1`, with 3.92%; and `O=S(=O)(Nc1ncccn1)c1ccc(NS(=O)(=O)c2cccc(Cl)c2Cl)cc1`, with 9.31%.
In the case of `O=C(CSc1cccc2cccnc12)N/N=C/c1cccnc1`, the inhibition is 61.7% (active).
Consider `CCn1nc(C)c(CN2CCN(Cc3ccc(OC)c(C)c3C)C(CCO)C2)c1C` (stereo unspecified), for which the inhibition is 5.51%.
As for `O=C(CCl)NNc1cccc(Cl)n1`, the inhibition is 60.7% (active).
For the molecule `COC(=O)c1sc(-c2ccc(C(C)(C)C)cc2)cc1NC(=O)/C=C/C(=O)O`, the inhibition was -1.25%.
Then `CCc1ccc(CNC(=O)C2CCCN(c3nc4ccccc4o3)C2)cc1` (stereo unspecified), with -4.97%.
Then `CCOC(=O)CN1C(=O)C(=O)c2cc(C)ccc21`, with 15.8%.
Then `NS(=O)(=O)c1cc(C(=O)OCC(=O)NNC(=O)c2ccccc2)ccc1Cl`, with 0.62%; and `O=[N+]([O-])c1ccc(N2CCOCC2)cc1`, with 7.93%.
With `O=[N+]([O-])c1ccc(N(CCO)Cc2ccccc2)c([N+](=O)[O-])c1`, the inhibition is 12.9%.
On to `O=C(O)CCN(Cc1ccccc1)S(=O)(=O)c1c(Cl)cccc1Cl`, for which the inhibition was 4.62%.
Then `COc1ccc(C2C(C(C)=O)=C(O)C(=O)N2c2nccs2)cc1` (stereo unspecified), with 22.9%.
In the case of `O=C(CCC1CCN(C(=O)c2cccc(Cl)c2F)CC1)Nc1ccccc1`, the inhibition was 20.2%.
Regarding `COc1cc2c(-c3ccc4c(c3)OCO4)c(-c3ccsc3)oc(=O)c2cc1OC`, the inhibition was 21%.
Take `CN(C)C(=S)N=c1ssc(=S)n1Cc1ccco1`: the inhibition was 59.8% (active).
On to `COc1ccc(OC(C)C(=O)Nc2cccnc2)cc1` (stereo unspecified), for which the inhibition was 9.87%.
Then `O=C(Nc1ccc(F)cc1)c1ccc(S(=O)(=O)NCc2cccnc2)cc1`, with -1.15%; and `O=[N+]([O-])/C=C/c1ccc2c(ccn2Cc2ccccc2)c1`, with 91.2% (active); and `O=C(COC(=O)c1cc(S(=O)(=O)N2CCOCC2)ccc1Cl)NCCc1ccccc1`, with 9.32%.
For the molecule `CCCCS(=O)c1snnc1C` (stereo unspecified), the inhibition is 4.33%.
Then `NC(=O)C1(Nc2ccc([N+](=O)[O-])cc2)CCCC1`, with 4.74%; and `Cc1c(Cl)cccc1NC(=O)CSc1ccc(-c2cccnc2)nn1`, with 12.9%.
Then `COc1cccc(CN2CCN(Cc3ccc4cccc(F)c4n3)CC2CCO)c1` (stereo unspecified), with 11.8%; and `Cc1ccc2cccc(O)c2[n+]1[O-]`, with 54.9% (active).
Then `COc1cc(NS(=O)(=O)c2ccc3ccccc3c2)c2ncccc2c1`, with 13.2%.
Consider `Cc1cnc(C(=O)N2CCCC(C(=O)c3ccc(C(F)(F)F)cc3)C2)cn1` (stereo unspecified), for which the inhibition was 15.2%.
For `COc1ccc(OC)c(CCNC(=O)c2nn(C)c3c2CS(=O)(=O)c2ccccc2-3)c1`, the inhibition was 9.14%.
Then `O=c1ccc2c(-c3ccccc3S(=O)(=O)O)c3ccc(O)c(O)c3oc-2c1O`, with 64.6% (active); and `Cc1c(O)c(C)c2c(c1O)C(=O)C[C@@H](c1ccccc1)O2`, with 14.4%; and `CC(=O)NC(CC(=O)Nc1ccc(S(=O)(=O)N2CCOCC2)cc1)c1ccccc1` (stereo unspecified), with 4.97%.
`COc1ccc(C(=O)NC2CC2)cc1OC1CCN(C/C=C/c2ccccc2)CC1`: the inhibition is 3.46%.
Consider `CC(C)[C@H](NC(=O)N1CCn2c1nc1ccccc12)C(=O)NCCc1ccccc1`, for which the inhibition was 20.7%.
For the molecule `O=C(Cc1ccccc1)N1N=C(c2ccncc2)CC1(O)C(F)(F)F` (stereo unspecified), the inhibition was 6.09%.
For `Cc1nnc(NC(=O)Cn2c(=O)sc3ccccc32)s1`, the inhibition is -5.17%.
For `Cc1nc2cc(C(F)(F)F)ccc2n1CCNc1nc(-c2cc(Cl)c(N)c(Cl)c2)cs1`, the inhibition is 6.34%.
Then `Cc1cccc(N2C(=O)CC(SC(N)=Nc3ccccc3)C2=O)c1` (stereo unspecified), with 5.48%; and `C=CCn1c(N)c(C(=O)OCC(C)C)c2nc3ccccc3nc21`, with 56.9% (active); and `O=c1onc(-c2cccs2)n1Cc1ccccc1`, with 2.59%.
Then `Cc1cc(C)nc(S/C=C/C(=O)c2ccccc2)n1`, with 54.2% (active); and `N#C/C(=C\C1=C(N2CCOCC2)C(=C\c2ccccc2)/CC1)C(=O)Nc1ccccc1F`, with 37.8%.
In the case of `Cc1cc(NC(=O)CCC(=O)N(Cc2ccccc2)C(C(=O)NC2CCCC2)c2ccc(C)o2)no1` (stereo unspecified), the inhibition is 7.11%.
Take `O=C(/C=C/Sc1ncn[nH]1)c1ccc(Cl)cc1`: the inhibition was 31.6%.
Then `CCOc1ccc(C(=O)NC(=S)Nc2ccc(N3CCOCC3)c(Cl)c2)cc1[N+](=O)[O-]`, with 53.9% (active); and `CSCCC(NC(=O)COc1ccccc1)C(=O)OCCOc1ccc(Br)cc1` (stereo unspecified), with 12.1%.
Turning to `CCCOC(=O)c1c(NC(=O)c2cnn3c2NC(c2ccccc2)CC3C(F)(F)F)sc2c1CCCC2` (stereo unspecified), the inhibition is 8.83%.
`CCC(C)N(C(=O)Cn1nc(C)c([N+](=O)[O-])c1C)C1CCS(=O)(=O)C1` (stereo unspecified): the inhibition is -5.11%.
Then `CNC(=S)Nc1ccc([N+](=O)[O-])cc1`, with 7.58%; and `Cc1ccc(-n2c(O)c(C=Nc3ccc(S(=O)(=O)Nc4ncccn4)cc3)c3ccccc3c2=O)cc1C`, with 13.7%; and `Cc1ccc(-n2ncc3c(Nc4cccc(C(=O)O)c4)ncnc32)cc1`, with 9.65%.
Then `COC(=O)[C@]1(C)CCC[C@@]2(C)C3CC[C@]4(OC(C)=O)C[C@@]3(CCC21)CC4=NO` (stereo partly specified), with -0.25%.

Usually inhibition stands for the drop in the measured response relative to a control, in per cent.
